Assay results reported in the supplement of paper PMC6555819.

Test system: LXRa homodimer (NR concentration 270 nM)
Test: PBM binding z-score (relative to random genomic background probes); higher = stronger binding; sequences stand for … in GC…GCGATTGACAGCGTAGAATGAAGG
Procedure, shortened: (§1)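 Ligand-free nuclear receptor dimers were bound for 1 h to custom Agilent 4×180K protein-binding microarrays. Detection used antibodies against each partner (one per run). Binding z-scores rest on regression-normalized fluorescence, with random background probes as the reference.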

| Sequence | PBM binding z-score |
| --- | --- |
| GCTAGTTGGTCAGTAAATGGTCACACACCGGTCG | -0.00637 |
| AGCTCTAGGTAAAAGTTCAGTGAATCCCGAGGAT | 0.969 |
| TAGCCTAGGTCATTCAGGGGCCAGTATGGAAAGC | 0.839 |
| TAGCCTAGGTCATAGGCCAGTATACCACGCGAAC | 0.285 |
| CAATCTAGGTCAAAGGTCAAAGTCGAGCCAACCA | 6.51 |
| AGACAAAGTTCAGGACGAGGTAACGTAAAGCACG | 0.814 |
| CCTGCTAGTTCATGGTCAGCTAATCTACAGTATG | -0.184 |
| TCTCGGAGGACACGAAAAGTCAGAGCTCGACATC | -0.301 |
| TGACTGAGGTTAAAGATCAGGGAACGTGGCGTCG | -0.224 |
| TATACAGGGTCTAAGGCCAGAGTACGAATGTCGA | 0.14 |
| ATCTGTAGGTTATCGGGTCATTCAGTTTGCGCAT | 2.79 |
| GCTGCTCGGTCAACTGATGGTCAGCTAAAGCTCG | 0.0425 |
| CCTTACAGGTCACGAGGTTATAGCACGACGAGCG | 2.37 |
| GCTGCTAGGTCGACTGATGGTCAGCTAAAGCTCG | -0.803 |
| TAGCCTAAGTCATGGGCCAGTATACCACGCGAAC | -0.218 |
| CAAACTAGGTCAAAGGTCAAAGCCGAGCCAACCA | 5.21 |
| TCTAGTTGGTCAAAGGCCACACACTCGAAATGCG | 0.139 |
| AGATTGAGGTTACCAAAGATCAGGGAAACGCTTG | 0.108 |
| CCTAGCAGGCCACGGTCACTCAAGCATTTCGCTT | -0.0188 |
| AGAATGAGGTTACCAGAGATCAGGGAAACGCTTG | -0.181 |

| Sequence | PBM binding z-score |
| --- | --- |
| CCTACTGGGCCAATGTCATTGATCAGTCAAAGCA | -0.956 |
| CCTACTGGGCCAACAAGGTCATTGATGCCGATAA | 1.44 |
| CCTACTGGGCGATTCAGAGGTCATTGATCATATG | 6.2 |
| CGTCCAACGTCAGCAGGTCAGTGAAAGCGACGTG | -0.366 |
| GGTACGAGGGCAAAGTTGATAGCATCTGTCGACG | -0.421 |
| CCTAGTTGGTCAAGGTCTCACACGCTATAGGTAC | 0.569 |
| ATATGTAGGTTACATCCGGGTCTTTCAGGCTATG | 0.384 |
| AGTCAAAGTTCAGTAGGTAACGTAAGATTCAGCT | 1.6 |
| CAAACTAGGTCACGAAAGGTCAAATTCGAATGAC | 8.38 |
| CATACAGGGTAAGCTAGGCCAGAGTAGGGACGGC | -0.335 |
| CCTGCTAGTTCAATGGTCAGCTAAAGCAGCTCGC | -0.297 |
| CCTAGTTGGTCAGGTGGTCACACACCGGATATGA | 0.26 |
| TAGCCTAGGTCATTGGACCAGTATAGTACGCATC | 1.02 |
| CCTGCTAGGTCAATGGTCAGCTAAAGCAGCTCGC | -0.22 |
| GCTGCTAGGTCAACTGATGGTCAGCTAGAGCTCG | 0.128 |
| ATCGAAAGGTGGACGAGGTGAGTATACACCGTTT | -0.304 |
| CCCGCTAGGTCATGGTCAGCTAATCTACAGTATG | 0.611 |
| CCAGACAGGTGAAAGGTAACTCACTCTGGTACGC | -0.00301 |
| CCTAGCAGACCAATCTGGGTCACTCAAGGCTTGA | -0.629 |

Test system: LXRb:RXRa (NR concentration 270 nM, RXRa partner concentration 90 nM)
Test: as above
Procedure, shortened: as §1

| Sequence | PBM binding z-score |
| --- | --- |
| GCTAGTTGGTCAGTAAATGGTCACACACCGGTCG | -0.244 |
| AGCTCTAGGTAAAAGTTCAGTGAATCCCGAGGAT | 0.702 |
| TAGCCTAGGTCATTCAGGGGCCAGTATGGAAAGC | 2.81 |
| TAGCCTAGGTCATAGGCCAGTATACCACGCGAAC | 2.09 |
| CAATCTAGGTCAAAGGTCAAAGTCGAGCCAACCA | 7.41 |
| AGACAAAGTTCAGGACGAGGTAACGTAAAGCACG | 1.95 |
| CCTGCTAGTTCATGGTCAGCTAATCTACAGTATG | 0.106 |
| TCTCGGAGGACACGAAAAGTCAGAGCTCGACATC | -0.0523 |
| TGACTGAGGTTAAAGATCAGGGAACGTGGCGTCG | 1.69 |
| TATACAGGGTCTAAGGCCAGAGTACGAATGTCGA | 0.157 |
| ATCTGTAGGTTATCGGGTCATTCAGTTTGCGCAT | 3.06 |
| GCTGCTCGGTCAACTGATGGTCAGCTAAAGCTCG | -0.248 |
| CCTTACAGGTCACGAGGTTATAGCACGACGAGCG | 4.42 |
| GCTGCTAGGTCGACTGATGGTCAGCTAAAGCTCG | -0.528 |
| TAGCCTAAGTCATGGGCCAGTATACCACGCGAAC | -0.0253 |
| CAAACTAGGTCAAAGGTCAAAGCCGAGCCAACCA | 7.3 |
| TCTAGTTGGTCAAAGGCCACACACTCGAAATGCG | 0.867 |
| AGATTGAGGTTACCAAAGATCAGGGAAACGCTTG | 3.17 |
| CCTAGCAGGCCACGGTCACTCAAGCATTTCGCTT | 0.0634 |
| AGAATGAGGTTACCAGAGATCAGGGAAACGCTTG | 3.62 |

| Sequence | PBM binding z-score |
| --- | --- |
| CCTACTGGGCCAATGTCATTGATCAGTCAAAGCA | -0.421 |
| CCTACTGGGCCAACAAGGTCATTGATGCCGATAA | 2.45 |
| CCTACTGGGCGATTCAGAGGTCATTGATCATATG | 3.09 |
| CGTCCAACGTCAGCAGGTCAGTGAAAGCGACGTG | -0.0519 |
| GGTACGAGGGCAAAGTTGATAGCATCTGTCGACG | 0.954 |
| CCTAGTTGGTCAAGGTCTCACACGCTATAGGTAC | 0.343 |
| ATATGTAGGTTACATCCGGGTCTTTCAGGCTATG | 1.23 |
| AGTCAAAGTTCAGTAGGTAACGTAAGATTCAGCT | 1.67 |
| CAAACTAGGTCACGAAAGGTCAAATTCGAATGAC | 7.56 |
| CATACAGGGTAAGCTAGGCCAGAGTAGGGACGGC | -0.589 |
| CCTGCTAGTTCAATGGTCAGCTAAAGCAGCTCGC | 0.044 |
| CCTAGTTGGTCAGGTGGTCACACACCGGATATGA | 0.406 |
| TAGCCTAGGTCATTGGACCAGTATAGTACGCATC | 2.36 |
| CCTGCTAGGTCAATGGTCAGCTAAAGCAGCTCGC | 1.4 |
| GCTGCTAGGTCAACTGATGGTCAGCTAGAGCTCG | 1.85 |
| ATCGAAAGGTGGACGAGGTGAGTATACACCGTTT | -0.111 |
| CCCGCTAGGTCATGGTCAGCTAATCTACAGTATG | 2 |
| CCAGACAGGTGAAAGGTAACTCACTCTGGTACGC | 0.938 |
| CCTAGCAGACCAATCTGGGTCACTCAAGGCTTGA | 0.514 |
